Among the data in PubChem BioAssay (EPA / NIEHS) are AC50 and outcome values, retold here.

Records with an inconclusive call do not appear. Some structures have more than one record in an assay (separate samples or runs), and their calls can disagree. Active and inactive are the calls of the source. The calls were made as follows: active = hit-call score of the fitted dose curve at least 0.9, where 1 is the maximum; inconclusive = response in the unintended direction; inactive = score below 0.9.

Usually AC50 stands for the concentration giving half of the maximal activity seen.

human Norepinephrine Transporter (NET), SLC6A2 (gene 6530), sequence (P23975 whole entry, looked up): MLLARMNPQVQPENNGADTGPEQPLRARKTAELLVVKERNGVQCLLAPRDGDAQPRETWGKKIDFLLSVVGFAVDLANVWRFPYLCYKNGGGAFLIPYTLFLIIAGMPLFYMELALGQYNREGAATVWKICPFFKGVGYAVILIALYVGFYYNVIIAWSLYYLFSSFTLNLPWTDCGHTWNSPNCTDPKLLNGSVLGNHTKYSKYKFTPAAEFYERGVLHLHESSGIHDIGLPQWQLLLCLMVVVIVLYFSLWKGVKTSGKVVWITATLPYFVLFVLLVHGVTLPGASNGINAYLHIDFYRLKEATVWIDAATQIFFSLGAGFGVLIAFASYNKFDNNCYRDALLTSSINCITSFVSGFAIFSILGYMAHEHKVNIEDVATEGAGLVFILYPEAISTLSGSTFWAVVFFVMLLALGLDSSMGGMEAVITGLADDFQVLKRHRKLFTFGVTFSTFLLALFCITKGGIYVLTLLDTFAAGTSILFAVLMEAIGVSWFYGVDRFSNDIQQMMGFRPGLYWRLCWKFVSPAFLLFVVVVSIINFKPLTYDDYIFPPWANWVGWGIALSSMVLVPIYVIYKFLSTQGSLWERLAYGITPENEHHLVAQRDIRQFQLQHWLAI
Peroxisome proliferator-activated receptor gamma (Homo sapiens), sequence (P37231 whole entry, looked up): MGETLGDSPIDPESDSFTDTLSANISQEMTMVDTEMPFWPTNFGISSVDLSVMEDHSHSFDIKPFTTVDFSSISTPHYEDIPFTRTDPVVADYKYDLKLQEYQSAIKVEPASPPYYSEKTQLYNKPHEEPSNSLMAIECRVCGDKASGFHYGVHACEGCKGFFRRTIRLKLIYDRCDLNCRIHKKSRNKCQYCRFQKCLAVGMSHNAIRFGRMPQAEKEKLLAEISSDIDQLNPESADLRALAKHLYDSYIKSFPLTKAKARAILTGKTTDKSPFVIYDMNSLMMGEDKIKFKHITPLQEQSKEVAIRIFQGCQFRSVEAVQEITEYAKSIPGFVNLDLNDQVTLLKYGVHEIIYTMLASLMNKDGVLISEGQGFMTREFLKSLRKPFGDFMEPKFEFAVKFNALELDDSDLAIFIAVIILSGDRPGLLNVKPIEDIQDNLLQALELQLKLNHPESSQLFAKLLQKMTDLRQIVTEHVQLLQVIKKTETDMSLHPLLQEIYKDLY
human Dopamine Transporter (DAT), SLC6A3 (gene 6531), sequence (Q01959 whole entry, looked up): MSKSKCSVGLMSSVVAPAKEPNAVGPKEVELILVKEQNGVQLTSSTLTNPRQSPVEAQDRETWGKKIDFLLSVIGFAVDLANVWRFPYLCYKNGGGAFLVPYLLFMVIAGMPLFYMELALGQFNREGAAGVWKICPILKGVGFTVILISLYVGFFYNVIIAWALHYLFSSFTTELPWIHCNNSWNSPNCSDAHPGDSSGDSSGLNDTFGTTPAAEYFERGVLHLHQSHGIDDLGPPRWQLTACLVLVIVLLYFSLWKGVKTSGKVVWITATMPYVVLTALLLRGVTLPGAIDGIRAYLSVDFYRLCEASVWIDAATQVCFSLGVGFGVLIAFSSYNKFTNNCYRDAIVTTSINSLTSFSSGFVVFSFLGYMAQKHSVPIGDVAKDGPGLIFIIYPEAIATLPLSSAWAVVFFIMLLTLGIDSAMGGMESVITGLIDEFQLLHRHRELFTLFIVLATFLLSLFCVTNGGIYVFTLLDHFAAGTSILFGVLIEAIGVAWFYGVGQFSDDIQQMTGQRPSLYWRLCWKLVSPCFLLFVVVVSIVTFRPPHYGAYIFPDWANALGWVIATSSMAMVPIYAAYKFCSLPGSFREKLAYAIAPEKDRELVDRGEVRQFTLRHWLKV

The first test addresses Peroxisome proliferator-activated receptor gamma (Homo sapiens) (UniProt P37231). Kind of test: NVS_NR_hPPARg: NovaScreen (NVS) Nuclear Receptor Binding Assay for human Peroxisome Proliferator-activated Receptor gamma (PPARg) (AID 2283370). A digest of the protocol:
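Fluorescence polarization measures competitive binding to extracted PPARg in a cell-free format. Reading is taken at 2 h; activity is signal loss relative to DMSO. Screening at 25 uM in duplicate preceded confirmatory dose series.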
In the case of `CCCCCCCCCCOS(=O)(=O)O`, the AC50 is 15.6 µM (active) and the molecule was classed as inactive.
As for `C1CN(SSN2CCOCC2)CCO1`, the result was inactive.
On the same count and under the same terms, in the case of `CC(C)C1=CC2=CC[C@@H]3[C@](C)(CCC[C@@]3(C)C(=O)O)[C@H]2CC1` it was “inactive”.

The next test concerns the target human Dopamine Transporter (DAT), SLC6A3 (gene 6531) (UniProt Q01959). Description: NVS_TR_hDAT: NovaScreen (NVS) Transporter Assay for human Dopamine Transporter (DAT) (AID 2283374).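 Also: activity means loss of bound radioligand signal relative to DMSO.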 Put shortly:
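Test chemicals were first screened in duplicate at 25 uM, with actives retested as concentration series. Displacement of a specific radioligand from cell-free human dopamine transporter was measured after 1 h by filtration and scintillation counting.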
As for `c1ccc2c(c1)ccc1ncccc12`, the AC50 was 16.4 µM (active).
On the same count and under the same terms, in the case of `CCCCCCCCCCCCCCCC[N+](C)(C)CC` it was 1.82 µM (active).
Take `CC(C)=CC1CC(C)CCO1` (stereo not drawn): the molecule was classed as inactive.

The next test addresses human Norepinephrine Transporter (NET), SLC6A2 (gene 6530) (UniProt P23975). Description: NVS_TR_hNET: NovaScreen (NVS) Transporter Assay for human Norepinephrine Transporter (NET) (AID 2283377).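 Also: cell-free membrane protein extracted from CHO cells expressing human NET.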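 As to AC50: displacement of radioligand from human NET seen as loss of scintillation signal.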 Put shortly: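 Scintillation counts of filter-retained radioligand served as the readout, taken 1 h post-dosing in a cell-free CHO-derived system. Test chemicals ran first at 25 uM in duplicate; confirmed hits were retested across concentrations.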
On to `COc1ccc2nc(N)sc2c1`, for which the concentration at half-maximal activity (AC50) was 9.9 µM (active).
Still for that read-out and setting: for `c1ccc2c(c1)ccc1ncccc12` the value was 7.22 µM (active); for `CCCCCCCCCCCCCCCC[N+](C)(C)CC`, 2.32 µM (active).
Consider `O=[N+]([O-])c1ccc(CO)cc1`, for which the call was inactive.
The same measure, in the same setting: in the case of `O=C(Nc1ccccc1SSc1ccccc1NC(=O)c1ccccc1)c1ccccc1` it was “inactive”.

For a further test, the target named is mouse Estrogen Receptor alpha (Era), Esr1 (gene 13982) (UniProt P19785). Description: NVS_NR_mERa: NovaScreen (NVS) Nuclear Receptor Binding Assay for mouse Estrogen Receptor alpha (Era) (AID 2283378).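 Also: hit means loss of bound radioligand signal relative to DMSO.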 Put shortly: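 Test chemicals competed against a specific radioligand for binding to cell-free mouse Era. Duplicate wells at 25 uM were read 18 hours later by filter-based radiodetection, with loss of signal against DMSO scored as activity.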
mouse Estrogen Receptor alpha (Era), Esr1 (gene 13982), sequence (P19785 whole entry, looked up): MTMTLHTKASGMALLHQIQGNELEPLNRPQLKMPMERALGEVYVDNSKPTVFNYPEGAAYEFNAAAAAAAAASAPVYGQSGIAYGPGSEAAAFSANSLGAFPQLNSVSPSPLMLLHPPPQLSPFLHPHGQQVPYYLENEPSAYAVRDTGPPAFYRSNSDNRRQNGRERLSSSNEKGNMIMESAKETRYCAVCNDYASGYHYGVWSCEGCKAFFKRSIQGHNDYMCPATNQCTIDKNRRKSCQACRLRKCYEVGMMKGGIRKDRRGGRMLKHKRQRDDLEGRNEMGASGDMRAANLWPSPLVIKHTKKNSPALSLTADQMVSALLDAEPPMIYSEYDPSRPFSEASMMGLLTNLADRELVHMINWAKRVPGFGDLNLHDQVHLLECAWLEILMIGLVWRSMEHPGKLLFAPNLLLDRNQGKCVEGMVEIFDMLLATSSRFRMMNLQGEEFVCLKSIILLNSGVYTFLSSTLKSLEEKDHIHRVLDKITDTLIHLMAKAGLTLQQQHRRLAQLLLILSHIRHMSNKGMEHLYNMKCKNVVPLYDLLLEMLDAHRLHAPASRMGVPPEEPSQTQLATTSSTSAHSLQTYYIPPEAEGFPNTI
With `O=CN1CCCCC1`, the result was inactive.
Same read-out and setting: for `S=C(NC1CCCCC1)NC1CCCCC1` the value was “inactive”.
For the molecule `CCC(=O)Oc1ccc(/C(CC)=C(\CC)c2ccc(OC(=O)CC)cc2)cc1`, the AC50 is 0.0132 µM (active).
For `[Cl][Bi]([Cl])([c]1ccccc1)([c]1ccccc1)[c]1ccccc1`, the call was inactive.
Still for that read-out and setting: for `CCC(Cc1ccccc1)(C(=O)c1ccc(N2CCOCC2)cc1)N(C)C` (stereo not drawn) the value was “inactive”.
For the molecule `CCC(C)OC(=O)c1ccc(O)cc1` (stereo not drawn), the half-maximal activity concentration (AC50) is 4.99 µM (active).
Turning to `CC(C)c1ccc2c(c1)CC[C@H]1[C@](C)(CN)CCC[C@]21C`, the result was inactive.
Turning to `O=C(c1ccc(O)cc1)c1ccc(O)cc1O`, the concentration at half-maximal activity (AC50) is 1.29 µM (active).
On to `C=CC(C)(CCC=C(C)C)OC(=O)CC(C)C` (stereo not drawn), for which the molecule was classed as inactive.
Turning to `O=C(O)CCCCCCCCCC(=O)O`, the outcome was inactive.
Still for that read-out and setting: for `O=C(O)c1ccccc1Nc1cccc(C(F)(F)F)c1` the value was “inactive”.
As to `O=C1Nc2ccccc2C1(c1ccc(O)cc1)c1ccc(O)cc1`, the AC50 was 6.61 µM (active).
Consider `CC(C)C1=CC2=CC[C@@H]3[C@](C)(CCC[C@@]3(C)C(=O)O)[C@H]2CC1`, for which the molecule was called inactive.
As to `Cc1cccc(N(C)C(=S)Oc2ccc3ccccc3c2)c1`, the molecule was classed as inactive.
On the same count and under the same terms, in the case of `O=C1CCCCCN1SSN1CCCCCC1=O` it was “inactive”; in that of `CCOC(=O)N1CCC(=C2c3ccc(Cl)cc3CCc3cccnc32)CC1`, “inactive”.
On to `C=C[C@](C)(O)CC[C@@H]1[C@@]2(C)CCCC(C)(C)[C@@H]2CC[C@@]1(C)O`, for which the outcome was inactive.
The same measure, in the same setting: for `CC(C)(C)C(=O)CCc1ccc(Cl)cc1` the value was “inactive”.
On to `COc1ccc(-c2coc3cc(O)ccc3c2=O)cc1`, for which the AC50 was 0.143 µM (active).
Regarding `NC(CO)(CO)CO`, the outcome was inactive.
For the molecule `COc1ccc(C(Cl)=C(c2ccc(OC)cc2)c2ccc(OC)cc2)cc1`, the AC50 was 4.88 µM (active).
